Drawing on PubChem BioAssay (NCATS), this text covers outcome and Potency for 28 compounds.

The target in experiment [1] is Alpha-galactosidase (Coffea arabica) (UniProt Q42656). Nature of the experiment: Counterscreen for Glucocerebrosidase Inhibitors: qHTS Assay for Coffee Bean alpha-Galactosidase at pH 4.5 (AID 957). Also: series mostly up to about 77 µM. The method, boiled down:
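Coffee bean enzyme (2 nM) with 80 uM 4-methylumbelliferyl alpha-D-galactopyranoside in 50 mM citric acid, 0.005% Tween-20, pH 4.5, 20 min at room temperature; compounds 0.7 nM–77 uM. Stopped at pH 10, fluorescence 365/440 nm; AC50 from Hill fits.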
For orientation: The purpose of a counterscreen is to sort out artefacts and off-target activity.

The target is the same in experiment [2]. Nature of the experiment: Counterscreen for Glucocerebrosidase Inhibitors: qHTS Assay for Coffee Bean alpha-Galactosidase at pH 5.9 (AID 998). An outline of the steps: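 Green coffee bean enzyme (2 nM final) was incubated with compounds (0.7 nM–77 uM) and 4-methylumbelliferyl alpha-D-galactopyranoside (80 uM) in citrate buffer pH 5.9, 20 min at room temperature. High-pH stop; fluorescence 365/440 nm; AC50 from Hill fits.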

The nature of experiment [3]: Validation screen for inhibitors of Lassa infection (AID 463096; calls by dose curve; also: potency is read from the fitted curve at half-maximal effect).
Experiment [4] in a line: Inducers of the Endoplasmic Reticulum Stress Response (ERSR) in human glioma: Validation (AID 504836). The method, boiled down:
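Stably transfected U87-MG human glioma cells carrying a GRP78-based luminescent sensor were seeded at 1000 cells/well, pin-dosed with compounds and incubated 16 h. Luciferase reagent was then added, and end-point luminescence was read after 10 min at room temperature.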

Experiment [5] is described as follows: qHTS for Inhibitors of the Functional Ribonucleoprotein Complex (vRNP) of Lassa (LASV) Arenavirus: LASV Primary Screen - GLuc reporter signal (AID 1347082; calls by dose curve; tested in HEK293 reporter line; also: series mostly up to about 57 µM; nearly all actives have a fitted effect of over 60% in size).
Experiment [6] is described as follows: qHTS for Inhibitors of the Functional Ribonucleoprotein Complex (vRNP) of Lassa (LASV) Arenavirus: Viability assay - alamar blue signal for LASV Primary Screen (AID 1347083; calls by dose curve; tested in HEK293 reporter line; also: series mostly up to about 57 µM; nearly all actives have a fitted effect of over 80% in size).
Experiment [7] is described as follows: qHTS for Inhibitors of the Functional Ribonucleoprotein Complex (vRNP) of Lymphocytic Choriomeningitis Arenaviruses (LCMV): Viability assay - alamar blue signal for LCMV Primary Screen (AID 1347085; calls by dose curve; tested in HEK293 reporter line; also: series mostly up to about 57 µM; nearly all actives have a fitted effect of over 80% in size). For orientation: qHTS replaces the single test concentration by a dilution series.
Experiment [8] addresses Nucleoprotein (Lymphocytic choriomeningitis virus (strain Armstrong)) (UniProt P09992). Put plainly: qHTS for Inhibitors of the Functional Ribonucleoprotein Complex (vRNP) of Lymphocytic Choriomeningitis Arenaviruses (LCMV): LCMV Primary Screen - GLuc reporter signal (AID 1347086; calls by dose curve; also: series mostly up to about 57 µM; nearly all actives have a fitted effect of over 70% in size).

Records with an inconclusive call do not appear. Activity calls are given as the source filed them. Unless noted, calls follow the shape of the dose curve; as a rule, active = well fitted curve in the direction sought with a large enough effect; inconclusive = small, poorly fitted or top-dose-only effect, or another doubt; inactive = no such curve, though single readings can be large; an effect the other way counts as inactive or inconclusive.

Sequence of Nucleoprotein (Lymphocytic choriomeningitis virus (strain Armstrong)) (P09992 whole entry, looked up): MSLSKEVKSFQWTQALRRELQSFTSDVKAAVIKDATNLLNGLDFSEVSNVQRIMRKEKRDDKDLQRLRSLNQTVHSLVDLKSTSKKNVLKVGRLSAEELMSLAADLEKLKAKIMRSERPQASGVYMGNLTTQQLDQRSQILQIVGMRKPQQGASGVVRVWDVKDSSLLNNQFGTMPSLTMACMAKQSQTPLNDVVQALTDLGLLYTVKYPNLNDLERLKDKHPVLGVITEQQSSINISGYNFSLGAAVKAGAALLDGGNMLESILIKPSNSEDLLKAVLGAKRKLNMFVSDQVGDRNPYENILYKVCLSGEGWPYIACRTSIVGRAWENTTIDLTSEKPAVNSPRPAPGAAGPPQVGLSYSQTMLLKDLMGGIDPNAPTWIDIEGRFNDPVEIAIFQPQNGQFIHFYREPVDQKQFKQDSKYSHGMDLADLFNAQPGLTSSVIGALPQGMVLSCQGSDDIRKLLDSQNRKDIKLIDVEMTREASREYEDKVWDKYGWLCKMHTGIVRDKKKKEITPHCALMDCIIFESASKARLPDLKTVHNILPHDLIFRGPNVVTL
Sequence of Alpha-galactosidase (Coffea arabica) (Q42656 whole entry, looked up): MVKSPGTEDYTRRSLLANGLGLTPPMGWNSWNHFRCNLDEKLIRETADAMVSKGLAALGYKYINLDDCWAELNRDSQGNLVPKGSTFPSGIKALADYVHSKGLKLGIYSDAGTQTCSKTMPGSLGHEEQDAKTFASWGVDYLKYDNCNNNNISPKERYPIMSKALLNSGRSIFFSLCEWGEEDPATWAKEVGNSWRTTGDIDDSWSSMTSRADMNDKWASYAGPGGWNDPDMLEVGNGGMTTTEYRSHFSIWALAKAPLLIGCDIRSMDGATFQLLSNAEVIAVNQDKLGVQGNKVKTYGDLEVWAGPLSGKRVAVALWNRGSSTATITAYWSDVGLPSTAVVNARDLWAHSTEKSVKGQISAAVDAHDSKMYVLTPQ

Take `COc1ccccc1N1CCN(CCN2C(=O)CC3(CCCC3)CC2=O)CC1`: the outcome in experiment [1], in experiment [2] and in experiment [4] was inactive. Besides, the Potency entry in experiment [3], in experiment [5], in experiment [6], in experiment [7] and in experiment [8] was “inactive” each time.

On to `O=C(O)c1cccnc1C(=O)O`, for which the outcome in experiment [1], in experiment [2] and in experiment [4] was inactive. Also, the Potency entry in experiment [3], in experiment [5], in experiment [6], in experiment [7] and in experiment [8] was “inactive” in each case.

On to `CCCn1c(=O)[nH]c(=O)c2[nH]cnc21`, for which the outcome in experiment [1], in experiment [2] and in experiment [4] was inactive. Also, the Potency entry in experiment [3], in experiment [5], in experiment [6], in experiment [7] and in experiment [8] was “inactive” each time.

In the case of `N#C/C(=C\c1ccc(O)c(O)c1)C(=O)c1ccc(O)c(O)c1`, the call in experiment [1], in experiment [2] and in experiment [4] was inactive. Besides, the Potency entry in experiment [3], in experiment [5], in experiment [6], in experiment [7] and in experiment [8] was “inactive” in each case.

Regarding `Cc1cc2c(cc1Cl)N(C(=O)Nc1ccnc3ccccc13)CC2`, the compound was called inactive in experiment [1], in experiment [2] and in experiment [4]. The Potency entry in experiment [3], in experiment [5], in experiment [6], in experiment [7] and in experiment [8] was “inactive” in each case.

Turning to `Cc1ccc([N+](=O)[O-])cc1S(=O)(=O)N(C)C`, the outcome in experiment [1], in experiment [2] and in experiment [4] was inactive. Besides, the Potency entry in experiment [3], in experiment [5], in experiment [6], in experiment [7] and in experiment [8] was “inactive” each time.

Regarding `O=C(O)C1=CCCN(CCON=C(c2ccccc2)c2ccccc2)C1`, the call in experiment [1], in experiment [2] and in experiment [4] was inactive. Besides, the Potency result in experiment [3], in experiment [5], in experiment [6], in experiment [7] and in experiment [8] was “inactive” each time.

Regarding `O=C(O)c1ccccc1Nc1cccc(OCc2ccc3ccccc3n2)c1`, the result in experiment [1], in experiment [2] and in experiment [4] was inactive. The Potency result in experiment [3], in experiment [5], in experiment [6], in experiment [7] and in experiment [8] was “inactive” each time.

`CCCCN1CCC(n2c(=O)[nH]c3ccccc32)CC1`: the result in experiment [1], in experiment [2] and in experiment [4] was inactive. For the same compound, the Potency result in experiment [3], in experiment [5], in experiment [6], in experiment [7] and in experiment [8] was “inactive” each time.

On to `O=C(OCCN1CCOCC1)C1(c2ccccc2)CCCCC1`, for which the compound was classed as inactive in experiment [1], in experiment [2] and in experiment [4]. In addition, the Potency result in experiment [3], in experiment [5], in experiment [6], in experiment [7] and in experiment [8] was “inactive” throughout.

On to `N=C(N)SCCN`, for which the result in experiment [1], in experiment [2] and in experiment [4] was inactive. Moreover, the Potency result in experiment [3], in experiment [5], in experiment [6], in experiment [7] and in experiment [8] was “inactive” throughout.

Take `COc1ccccc1N1CCN(CCCCNC(=O)c2ccc3ccccc3c2)CC1`: the outcome in experiment [1], in experiment [2] and in experiment [4] was inactive. Further, the Potency in experiment [3] is 11.2 µM (active). Moreover, the Potency result in experiment [5], in experiment [6], in experiment [7] and in experiment [8] was “inactive” in each case.

For `CCCOC(=O)c1c(-c2ccccc2)nc(CC)c(C(=O)SCC)c1CCC`, the call in experiment [1], in experiment [2] and in experiment [4] was inactive. The Potency result in experiment [3], in experiment [5], in experiment [6], in experiment [7] and in experiment [8] was “inactive” each time.

As for `[Li+]`, the outcome in experiment [1], in experiment [2] and in experiment [4] was inactive. In addition, the Potency result in experiment [3], in experiment [5], in experiment [6], in experiment [7] and in experiment [8] was “inactive” each time.

As for `O=C1CCC(c2ccc(-n3ccnc3)cc2)=NN1`, the call in experiment [1], in experiment [2] and in experiment [4] was inactive. For the same compound, the Potency entry in experiment [3], in experiment [5], in experiment [6], in experiment [7] and in experiment [8] was “inactive” throughout.

As to `N#Cc1cc2nc(O)c(O)nc2cc1[N+](=O)[O-]`, the compound was called inactive in experiment [1], in experiment [2] and in experiment [4]. For the same compound, the Potency entry in experiment [3], in experiment [5], in experiment [6], in experiment [7] and in experiment [8] was “inactive” each time.

`O=C(O)c1cc2cc(Cc3cccnc3)ccc2o1`: the outcome in experiment [1], in experiment [2] and in experiment [4] was inactive. The Potency entry in experiment [3], in experiment [5], in experiment [6], in experiment [7] and in experiment [8] was “inactive” throughout.

For the compound `NCCCCCCCCCCN`, the compound was called inactive in experiment [1], in experiment [2] and in experiment [4]. Moreover, the Potency entry in experiment [3], in experiment [5], in experiment [6], in experiment [7] and in experiment [8] was “inactive” in each case.

As to `NC(N)=NC(N)=Nc1ccccc1`, the outcome in experiment [1], in experiment [2] and in experiment [4] was inactive. Besides, the Potency entry in experiment [3], in experiment [5], in experiment [6], in experiment [7] and in experiment [8] was “inactive” throughout.

As to `O=C(O)c1cc2cc(F)ccc2[nH]1`, the compound was called inactive in experiment [1], in experiment [2] and in experiment [4]. Also, the Potency entry in experiment [3], in experiment [5], in experiment [6], in experiment [7] and in experiment [8] was “inactive” throughout.

Regarding `Fc1ccc(CN(C2=NCCN2)c2c(Cl)cccc2Cl)cc1`, the call in experiment [1], in experiment [2] and in experiment [4] was inactive. The Potency entry in experiment [3], in experiment [5], in experiment [6], in experiment [7] and in experiment [8] was “inactive” in each case.

On to `C[C@@H](NC(=O)/C(C#N)=C/c1ccc(O)c(O)c1)c1ccccc1`, for which the outcome in experiment [1], in experiment [2] and in experiment [4] was inactive. In addition, the Potency result in experiment [3], in experiment [5], in experiment [6], in experiment [7] and in experiment [8] was “inactive” in each case.

For `C/C(=C\c1ccc(C(=O)O)cc1)c1ccc2c(c1)C(C)(C)CCC2(C)C`, the call in experiment [1], in experiment [2] and in experiment [4] was inactive. Moreover, the Potency entry in experiment [3], in experiment [5], in experiment [6], in experiment [7] and in experiment [8] was “inactive” throughout.

Regarding `N=C(N)c1ccc(N)cc1`, the call in experiment [1], in experiment [2] and in experiment [4] was inactive. Moreover, the Potency entry in experiment [3], in experiment [5], in experiment [6], in experiment [7] and in experiment [8] was “inactive” throughout.

Regarding `CC(=O)N[C@@H](Cc1c[nH]c2ccccc12)C(=O)OCc1cc(C(F)(F)F)cc(C(F)(F)F)c1`, the compound was called inactive in experiment [1], in experiment [2] and in experiment [4]. Also, the Potency entry in experiment [3], in experiment [5], in experiment [6], in experiment [7] and in experiment [8] was “inactive” throughout.

Consider `N[C@@H](CS(=O)O)C(=O)O`, for which the call in experiment [1], in experiment [2] and in experiment [4] was inactive. For the same compound, the Potency result in experiment [3], in experiment [5], in experiment [6], in experiment [7] and in experiment [8] was “inactive” throughout.

In the case of `Cn1cc(C(=O)OCC2CCN(CCNS(C)(=O)=O)CC2)c2ccccc21`, the result in experiment [1], in experiment [2] and in experiment [4] was inactive. Also, the Potency entry in experiment [3], in experiment [5], in experiment [6], in experiment [7] and in experiment [8] was “inactive” in each case.

With `NC1(C(=O)O)CCCCC1`, the outcome in experiment [1], in experiment [2] and in experiment [4] was inactive. Further, the Potency entry in experiment [3], in experiment [5], in experiment [6], in experiment [7] and in experiment [8] was “inactive” in each case.
